VACV mCherry inh = inhibitors of vaccinia virus infection (mCherry reporter signal) | Vaccinia virus mCherry reporter infection, fluorescence | Potency, µM (doses to about 36.5 µM), for the others: top-dose activity change, negative = inhibition, actives largely listed as inhibitors | 310,000 compounds, 0.63% hits | AID 720579; calls by dose curve; tested in A549 cells; also: % is scaled to controls: 0 for no effect and ±100 for the full control effect; nearly all actives have a fitted effect of over 35% in size
NS1 inh = blocks influenza NS1 protein function. 270,000 compounds, 0.4% hits. Potency, µM (doses to about 46.1 µM), without a hit: top-dose activity, positive = more growth. AID 2326; calls by dose curve; also: actives are rising curves; nearly all actives have a fitted effect of over 50% in size
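Compounds were scored for reversing the slow growth caused by influenza A NS1 in S. cerevisiae, measured by optical density at 600 nm. Assay medium contained 2% galactose at pH 6.0; NS1-free yeast of the same strain were the positive control.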
Pf growth 48h = inhibits P. falciparum growth in the first generation, 48 h; 310,000 compounds, 5.9% hits; AID 504832; Potency, µM (highest dose often 28.7 µM), without a hit: at the highest dose activity change, negative = inhibition, hits mostly inhibitors; P. falciparum luciferase growth in erythrocytes, 48 h; also: % is scaled to controls: 0 for no effect and ±100 for the full control effect
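Firefly luciferase activity from engineered P. falciparum reports growth; inhibitors lower the luminescent signal. Cultures contained 2% hematocrit erythrocytes at 0.1% final parasitemia.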
Pf growth 96h = P. falciparum growth inhibition at 96 hour, primary screen for plastid delayed-death inhibitors | P. falciparum luciferase reporter growth, 96 h | 320,000 compounds, 6.9% hits | Potency, µM (highest dose often 28.7 µM), without a hit: top-dose activity change, negative = inhibition, usual class: inhibitors; also: % is scaled to controls: 0 for no effect and ±100 for the full control effect
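Plates of compound plus infected erythrocytes (2% hematocrit, 0.05% parasitemia final) incubate 96 hours, 37 C, 5% CO2. Detection reagent added; reduced luminescence from the parasites' luciferase reporter flags inhibition.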
VACV Venus inh = vaccinia inhibition (Venus reporter); Vaccinia virus Venus reporter expression, fluorescence; Potency, µM (series often up to 36.5 µM), without a hit: at the top dose activity change, negative = inhibition, actives largely listed as inhibitors; 330,000 compounds, 0.46% hits; calls by dose curve; tested in A549 cells; also: % is scaled to controls: 0 for no effect and ±100 for the full control effect; nearly all actives have a fitted effect of over 30% in size
HCV inhibitor = HCV inhibition; Huh7.5.1 HCVcc-Cre infection, luciferase reporter, 44 h; Potency, µM (series often up to 41.8 µM), for the others: at the highest dose activity change, negative = inhibition, actives largely listed as inhibitors; 340,000 compounds, 3.4% hits; also: % is scaled to controls: 0 for no effect and ±100 for the full control effect
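Cells (1,000/well) were plated 4 h before compound, then infected with HCVcc-Cre virus (~0.5 moi). After 44 h further culture, infection was read as luciferase luminescence following a 15 min substrate incubation at room temperature.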
An asterisk follows results filed as active; i = inactive; ? = inconclusive; / = no result given; [ ] = another dose, or the depositor's remark. An excerpt weighted towards active compounds, which were near 11% of everything screened. Unless noted, calls follow the shape of the dose curve; as a rule, active = well fitted inhibition curve with a large enough effect; inconclusive = small, poorly fitted or top-dose-only effect, or another doubt; inactive = no such curve, though single readings can be large or run the other way. Potency is read from the fitted curve at half-maximal effect.

SMILES	VACV mCherry inh	NS1 inh	Pf growth 48h	Pf growth 96h	VACV Venus inh	HCV inhibitor
COCCN(Cc1nc2ccccc2c(=O)[nH]1)C(=O)c1cccc(S(=O)(=O)N2CCCC2)c1	/	/	?	-29.0%	/	12.9%
COc1ccc2cc(CCNC(=O)c3ccc4c(c3)OCO4)c(=O)[nH]c2c1	i	-27.7%	?	10.4µM*	-22.9%	-3.6%
Cc1cc(C)cc(N(CC(=O)NCc2ccco2)C(=O)c2snc(C(N)=O)c2N)c1	-29.3%	19.8%	-17.3%	4.65µM*	?	?
Cc1cc(NC(=O)Nc2ccc(Cl)cc2)no1	-9.4%	-22.6%	74.0%	?	-1.7%	-12.3%
Cc1cccc(C)c1Nc1nnc(SCc2cn3cccc(C)c3n2)s1	/	-12.4%	?	10.4µM*	/	-11.5%
COc1cc(C(C2C(=O)CC(C)(C)CC2=O)C2C(=O)CC(C)(C)CC2=O)ccc1OC(C)=O	-5.1%	/	/	/	0.7%	14.3%
O=C(Nc1ccccc1F)c1ccc(O)c2ncccc12	/	/	4.15µM*	1.47µM*	/	/
COc1cccc(C2c3[nH]c4ccccc4c3C[C@H]3C(=O)N(c4ccccc4C(=O)N4CCC[C@H]4C(=O)O)C(=O)N23)c1 (some centres not stated)	7.3%	?	?	?	5.4%	2.24µM*
CCC(C)(C)n1nnnc1C(c1cccnc1)N1CCN(c2cccc(C(F)(F)F)c2)CC1 (configuration not stated)	/	-116.4%	9.28µM*	-0.1%	/	-0.3%
CC(C)C[C@@H](COCc1cccc(C(F)(F)F)c1)N1CCN(C(=O)c2ccc(C(F)(F)F)cc2)CCC1=O	-7.3%	/	/	/	-18.8%	/
COc1cccc(NC(=S)N2C3CCCC2CC(NC(=O)C2CC2)C3)c1 (configuration not stated)	-12.0%	-2.6%	11.9%	2.9%	-9.2%	22.1%
COCCCNC(=O)CC(NS(=O)(=O)c1ccc(Cl)cc1)c1ccco1 (configuration not stated)	/	-4.8%	10.7%	?	-19.2%	2.4%
CN1CCN(NC(=O)CN(C)S(=O)(=O)c2cc(Cl)ccc2Cl)CC1	i	4.3%	-11.0%	11.7µM*	-3.2%	9.1%
COc1ccc(S(=O)(=O)N2CCCCCC2)cc1NC(=O)c1c2c(nc3ccccc13)CCN(Cc1ccccc1)C2	-9.7%	23.1%	1.47µM*	1.47µM*	-27.1%	?
CN1C(=O)Cc2cc(S(=O)(=O)NCc3cccs3)ccc21	8.7%	12.2%	6.9%	-2.6%	1.8%	-11.8%
CN(CC(=O)Nc1ccc(N2CCOCC2)cc1)C(=O)CSc1ccc(Br)cc1	-4.4%	6.4%	-19.1%	?	-18.2%	/
C[C@@H]1CC=C[C@H]2[C@H]1C(=O)N(Cc1ccccc1)[C@H]2c1ccc(C(F)(F)F)cc1	-10.2%	-77.7%	?	?	-25.9%	?
COc1ccc2cc(CN(CCc3ccccc3)Cc3nnnn3CC3CCCO3)c(=O)[nH]c2c1 (configuration not stated)	-3.4%	-47.4%	9.28µM*	124.5%	-17.7%	-21.4%
CSCC[C@H](NC(=O)C(C)Oc1ccc(Cl)cc1)c1nc2ccccc2[nH]1 (some centres not stated)	i	-1.0%	?	6.57µM*	-24.4%	-7.4%
CC1CCCN(C(=O)C(C)Nc2cc(Cl)ccc2N2CCOCC2)C1 (configuration not stated)	?	-0.3%	?	0.657µM*	9.0%	-7.6%
O=C(CN1CCCC1c1cccs1)Nc1cc(S(=O)(=O)N2CCCCC2)ccc1Cl (configuration not stated)	/	/	/	/	/	5.01µM*
CC1(C)Cc2c(c(=S)nc(-c3ccccc3)n2CCOCCO)CO1	/	-12.9%	6.0%	-35.8%	1.5%	24.9%
Cc1ccccc1OCC(=O)NCC(=O)N/N=C/c1cccc([N+](=O)[O-])c1	/	-1.4%	12.9%	42.0%	/	/
CCOC(=O)C1=C(CN2CCN(C(=O)c3ccco3)CC2)NC(=O)NC1c1ccc(C)cc1 (configuration not stated)	/	-1.1%	13.1µM*	?	/	18.2%
O=c1c2ccccc2ncn1Cc1ccccc1	-5.0%[7.34 µM]	-1.6%	12.2%	?	-6.4%[7.34 µM]	15.1%
SMILES	VACV mCherry inh	NS1 inh	Pf growth 48h	Pf growth 96h	VACV Venus inh	HCV inhibitor
Cc1cc(N2CCN(c3ccccc3)CC2)nc(-n2nc(C)cc2C)n1	-29.9%	-213.0%	3.7µM*	-29.1%	-12.9%	/
COc1ccc2c(=O)c3c(=O)n(Cc4ccco4)c(-c4cc(OC)c(OC)c(OC)c4)nc3oc2c1	/	1.7%	1.85µM*	1.65µM*	/	-8.6%
COc1cccc(CNC(=O)CCNS(=O)(=O)c2cccs2)c1	/	-10.1%	25.3%	1.17µM*	/	5.2%
O=C(Nc1cc(S(=O)(=O)N2CCOCC2)ccc1O)c1ccco1	-14.3%	2.4%	?	?	-12.1%	12.7%
NC(=O)C1CCN(S(=O)(=O)c2ccccc2[N+](=O)[O-])CC1	/	-10.4%	0.0%	?	/	11.4%
CC(=O)NS(=O)(=O)c1ccc(NC(=O)c2ccccn2)cc1	i	/	-12.6%	30.0%	-12.7%	10.2%
CCC[C@@H]1C[C@@H](C(=O)NC(C(C)Cl)[C@H]2O[C@H](SC)[C@H](O)[C@@H](O)[C@H]2O)N(C)C1 (some centres not stated)	-6.1%	-5.5%	?	0.0033µM*	-7.7%	9.4%
CCOc1ccccc1NC(=O)CCCc1nc2ccccc2c(=O)[nH]1	/	-1.9%	-14.8%	/	/	-12.2%
COCCN(C(=S)Nc1cccc(OC)c1)C1CCN(C(C)=O)CC1	-4.1%	4.2%	-7.3%	21.4%	-1.0%	20.3%
Cc1ccc(S(=O)(=O)Nc2cccc3cccnc23)cc1	?	-57.8%	/	3.7µM*	?	?
Cc1ccc2cc(C(c3nnnn3CC3CCCO3)N3CCc4ccccc4C3)c(=O)[nH]c2c1 (configuration not stated)	/	6.5%	?	150.6%	/	-16.3%
COc1ccc(CCN(C)Cc2ccncc2)cc1OC	/	-4.5%	3.7%	9.9%	/	5.2%
CCCSc1cc(=O)n(-c2ccc(F)cc2)nc1C(=O)OCC	-0.8%	-3.9%	5.3%	-18.2%	-5.2%	?
CCOC(=O)COc1ccc2nsnc2c1Cl	/	?	19.2%	49.1%	-17.7%	6.9%
COc1ccc(NC(=O)c2cc(S(=O)(=O)N3CCOCC3)ccc2OC)cc1	-6.4%	/	/	/	-12.3%	/
CS(=O)(=O)N1CCN(c2ccccc2NC(=O)C(c2ccccc2)c2ccccc2)CC1	/	-2.0%	10.4µM*	/	/	-0.6%
COc1ccc(CCC(C)NC(=O)CCc2ccccc2)c(OC)c1 (configuration not stated)	-1.8%	-46.0%	9.28µM*	?	-16.8%	?
COc1ccc(OC)c(Nc2nc3ccc(C)cc3n3cnnc23)c1	/	-2.3%	?	?	/	?
CC1(C)c2ccccc2N2CCC(=O)NC21/C=C/c1ccco1 (configuration not stated)	/	10.5%	?	10.4µM*	29.4%	-9.5%
O=C(Nc1ccccn1)C12CC3CC(C1)CC(C(=O)Nc1ccccn1)(C3)C2	/	-17.7%	?	-12.9%	/	-14.0%
O=C(NCc1ccc(F)cc1)C1CC(=O)N(C2CCCC2)C1 (configuration not stated)	i	/	-9.9%	-12.0%	-2.2%	23.4%
Cc1csc(-c2nc3ccccc3n2C(C(=O)NC(C)(C)C)c2ccccc2)c1 (configuration not stated)	-5.6%	/	/	/	-6.3%	/
CCOC(=O)c1c(C)[nH]c(C)c1S(=O)(=O)N(C)CC(=O)Nc1ccccc1OC	/	-9.0%	10.4µM*	?	/	11.6%

Source: PubChem (National Center for Advancing Translational Sciences (NCATS))
